In the OligoGym collection one finds sensor-assay potency score (higher = more potent) data, which are given here for 40 sequences.
Further: reference of the scale not given here.

The target of one experiment is CPD. The experiment is described as follows: pooled miR-30 sensor sort-seq; sequence = guide strand. The conditions noted are these: shRNA.
As to TTGGAACACAGCATCATCTGGT, the sensor-assay potency score (higher = more potent) came out at 0.644.

Take TTGTTTGTACCTTTATTCCTTC: the sensor-assay potency score (higher = more potent) is -0.441.

In turn, TTACACTTATTGAATCTCCTTC registered a sensor-assay potency score (higher = more potent) of 0.411. Same read-out and setting: to TTGATTCATTGTTTGAATCTGT belongs 0.522. Same read-out and setting: to TTAGGTATAGCAACTGTGCTAG belongs 0.733; to TTGCGTAGGATCTGTGATCTGA, 1.11; to TATTTGTGAAGTCTGTATCCAA, 0.0284. On the same count and under the same terms, under TTGATTGAGCAGATGCACCAAA stands -0.419; under TTAGGATACATATTCTTGCAAG, -0.612; under TTTGTTGGAACACAGCATCATC, -1.01.

Sequence TTCAACAGCAGTTCTCTTCCAA yielded a sensor-assay potency score (higher = more potent) of 0.56. On the same count and under the same terms, under TTTGTAAGTAGTCACTGGGTGA stands -0.0209. The sequence TTTGTTTGTAAATAGTTCCAGT returned a sensor-assay potency score (higher = more potent) of 0.147. In the case of TATTCTTGCAAGGTCTACCTTG, the sensor-assay potency score (higher = more potent) is -0.366. Sequence ATAGGTGACACTATAATCCTTC registered a sensor-assay potency score (higher = more potent) of 0.621.

In turn, TTGAAGTACAGTCTTTCTCTTG gave a sensor-assay potency score (higher = more potent) of -0.337. On the same count and under the same terms, under TTTTGCTTGGTACTTATGCTGG stands -0.405; under TTAGTGATCTTCGATTCTGTTC, -0.307. Still for that read-out and setting: under TTCATTAGGATACATATTCTTG stands -0.698; under TAGTGTTATGAACCAAATCTGT, -0.534; under TTTCACTCCAATGTGAACCTTT, 0.41. Consider TTGACAGTCACATTCTTGGTAA, for which the sensor-assay potency score (higher = more potent) is -0.225. In turn, TTGTAAATAGTTCCAGTCCTGC came in with a sensor-assay potency score (higher = more potent) of -0.512. TAGCAGTTGATACAGCCTCTGT: the sensor-assay potency score (higher = more potent) was -1.16.

In another experiment the target is CPEB3. The description is as above. The conditions noted are these: shRNA.
In the case of TTTATTGCATGCAGCAACCTGA, the sensor-assay potency score (higher = more potent) was -0.657. TATAACATTAACAACTTGGGGG returned a sensor-assay potency score (higher = more potent) of 0.19. Same read-out and setting: under TAGTCTTGCAATCATTGTGTGT stands -0.635; under TTTTGCTACATCTGCCACCTAC, -0.378. Still for that read-out and setting: under TTTGAAAACAAACTATAGCTTG stands -0.549; under TAGAGTAGCGTTCTACTCGTTC, -0.216; under TTGCAGGTCAGAACACCTCTGT, 0.0399. Same read-out and setting: under TTGAAGAATATCCTACACCTAG stands -0.344; under TTTAATTGATATCCTAGCCTGA, 0.351; under TTGAAAACAAACTATAGCTTGA, 0.15. As for TAATATAACATTAACAACTTGG, the sensor-assay potency score (higher = more potent) came to 0.134. On the same count and under the same terms, under TTCCATCTGCATCTTGTCCGGG stands 0.148.

A further experiment concerns the target CPNE5. The experiment is described as above. The conditions noted are these: shRNA.
In turn, TTCTTCATTTTCTTTTTCGGGT had a sensor-assay potency score (higher = more potent) of -0.414. Sequence TTCTTCATGACCTCGGTCTTGT registered a sensor-assay potency score (higher = more potent) of 0.503. On the same count and under the same terms, to TTGGTCAGGGATCTCTGCCAGC belongs -1.14; to TTGGTCTGCGCCATGTCCGAGA, -1.04.
